Sampled rows, rich in hits. Any-hit rate of the full collection: about 3.6%.
mHTT-CaM PPI inh: mutant huntingtin-calmodulin interaction inhibitors – biochemical, AlphaScreen, primary screen. 190,000 compounds, 3.6% hits. AlphaScreen His-mHTT/GST-CaM binding, luminescence. inhibition, % at 15 µM. P42858;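 further: 0% = both proteins with DMSO and 100% = one protein alone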
Pf apPOL inh: Pf-apPOL inhibitors, biochemical, fluorescence. inhibition, % at 10 µM. 210,000 compounds, 0.25% hits. Recombinant Pf-apPOL, molecular beacon fluorescence, 1.5 h
An asterisk follows results filed as active; i = inactive; nt = not tested or not shown; ! = not active in a repeat. No stated cut-off is given here; in the data, active means inhibition above about 50%; inactive means the rest.

SMILES	mHTT-CaM PPI inh	Pf apPOL inh
Brc1cccc(CN2CCc3nc(N4CCCC4)ncc3C2)c1	100*	7
Cc1ccc(C)c(NC(=O)N2CCc3c(c(COCc4ccccc4)nn3C)C2)c1	18	2
O=C(Nc1ccc(O)cc1)C1CC=CCC1 (stereo not drawn)	70*	0
COc1ccc(C(C[N+](=O)[O-])c2c(C)[nH]c3ccccc23)c(OC)c1 (stereo not drawn)	63*	2
Oc1ccc(C2CC(c3ccccc3O)=NN2)cc1 (stereo not drawn)	96*	-1
COC(=O)Cn1c(COc2ccccc2)nc2ccccc21	-21	-5
COc1cc(/C=C/c2ccc3cccc(O)c3n2)cc(OC)c1O	74*	-2
NNc1ncc([N+](=O)[O-])c2nc[nH]c12	100*	nt
O=C1c2[nH]nc(-c3ccc(Cl)cc3)c2C(c2ccc([N+](=O)[O-])cc2)N1c1ccccn1 (stereo not drawn)	89*	-1
CCS(CC)=NS(=O)(=O)c1ccc([N+](=O)[O-])cc1	nt	-6
COc1ccccc1C(CC(=O)N1CCCC1)c1ccc2c(c1)OCO2 (stereo not drawn)	6	2
Cc1ccc(N2C(=O)CC(N3CCc4ccccc4C3)C2=O)cc1C (stereo not drawn)	0	-9
O=C1C=CC(=NOC(=O)c2ccccc2Br)C=C1	89*	10
Cc1ccc(NC(=O)Cc2nc(-c3ccccn3)n[nH]2)c(C)c1	86*	-5
O=[N+]([O-])c1cccc(N2COc3ccc(Cl)cc3C2)c1	54*	1
Cc1ccnc(NC(=O)CSc2ccccn2)c1	nt	-28
O=C(NCC1(O)CCc2ccccc21)Nc1cccs1 (stereo not drawn)	8	0
Cc1ccc(N2NC(=O)/C(=C\c3cccn3-c3ccc(S(N)(=O)=O)cc3)C2=O)cc1	24	0
Cc1nc(-c2ccncc2)nc2c1CCC(=O)N2CCCN(C)C	-4	-1
COc1ccc(C(C)=O)cc1CSC(=NS(=O)(=O)c1ccccc1)Nc1cccc(Cl)c1Cl	nt	-2
CCOC(=O)CNC(=O)CSc1ccc2nnc(-c3cccc(F)c3)n2n1	-14	-7
COc1cc(C=NCCNS(=O)(=O)c2ccc(C)cc2)ccc1O	-1	14
COc1cccc(NC2=C(N3CCOCC3)C(=O)c3ccccc3C2=O)c1	38	14
COc1cc(NCc2cc(OC)c(O)c([N+](=O)[O-])c2)cc(OC)c1	65*	3
COc1ccccc1N1CCN(c2ccc([N+](=O)[O-])c3cccnc23)CC1	4	1
SMILES	mHTT-CaM PPI inh	Pf apPOL inh
CC(=O)N(c1ccc2oc3c(c2c1)CCCC3)S(=O)(=O)c1cccc([N+](=O)[O-])c1	9	9
O=[N+]([O-])c1ccc(Cl)cc1Sc1nc2ccccc2[nH]1	-3	-6
COc1cc(CN2CCCCCCC2)cc(OC)c1O	72*	-4
COc1ccc(NC(=O)N2CCCC2c2cc(C(C)C)no2)cc1OC (stereo not drawn)	6	-3
COc1cc(S(=O)(=O)NCc2ccco2)c(OC)cc1Cl	-6	-5
N#C/C(=C\c1ccccc1/C=C(\C#N)c1ccc2c(c1)OCO2)c1ccc2c(c1)OCO2	73*	nt
COc1cccc(CNC(=O)C2CC(=O)N(c3ccc4oc(C)nc4c3)C2)c1 (stereo not drawn)	6	-4
O=c1[nH]c2ccc(Cl)cc2c(-c2ccccc2)c1C1=NOC(c2ccccc2)C1 (stereo not drawn)	100*	-10
CCOc1ccccc1C(=O)N1CCN=C1SCc1ccc([N+](=O)[O-])cc1	2	5
CCCCOc1ccc(CNc2ccc3c(c2)OCO3)cc1	92*	0
COc1ccc(C2/C=C\CN(C(=O)c3ccc(C)cc3)CC(=O)N2Cc2ccc(F)cc2)cc1 (stereo not drawn)	75*	-3
COc1ccc(NC(=O)c2cccnc2)cc1	-2	-8
COc1ccccc1OCCOc1ccc([N+](=O)[O-])cc1/C=C1/C(=O)N(c2ccccc2)N=C1C	4	11
CCOC(=O)C(C#N)=CNc1ccsc1C(=O)OC	nt	-15
CCOC(=O)C1CCCN(C=C2Oc3cc(O)ccc3C2=O)C1 (stereo not drawn)	1	-18
Cn1cc(C(=O)NCC2CCCCC2)nn1	-20	-2
Cc1ccc(C2CC(c3ccc(Br)cc3)n3ncnc3N2)cc1 (stereo not drawn)	53*	-5
CCCCNC(=O)CN1C(=O)/C(=C/c2ccccc2C)Sc2ccccc21	-4	-5
Cc1cccc(C(=O)N2CCC(c3cnn(-c4ccccc4)c3)CC2)c1	-1	-7
Cc1cccc(NC(=O)C(C2CCCC2)N2CCN(C(=O)C3CC3)CC2)c1 (stereo not drawn)	-4	-2
CC1=NN(c2cccc(Cl)c2)C(=O)/C1=C/c1ccc(F)cc1	8	7
CN1c2ccc(F)cc2C(=O)NC12CCN(C(=O)c1ccc(Cl)cc1)CC2	-7	0
O=C1C(Nc2cc(F)cc(F)c2)=C(N2CCOCC2)C(=O)c2ccccc21	19	-8
COc1cccc(-c2cncc(C(=O)Nc3cccc(C)c3)c2)c1	-1	0
COc1cc(/C=C2\C(=O)Nc3ccc(F)cc32)cc(OC)c1OC	16	-7
SMILES	mHTT-CaM PPI inh	Pf apPOL inh
OC(COc1ccc(C23CC4CC(CC(C4)C2)C3)cc1)CN1CCOCC1 (stereo not drawn)	6	4
CC1=NN(C(=O)c2ccccc2)C(O)(c2ccc(Br)cc2)C1 (stereo not drawn)	17	-3
O=C(CN1C(=O)CCCc2ccccc21)N1CCN(c2ccc(F)cc2)CC1	5	-4
COc1cccc(C2Nc3ccc(C(C)=O)cc3C3C=CCC32)c1OC (stereo not drawn)	64*	0
COc1ccccc1CNC(=O)c1cnn2c(C)c(Cc3cccc(Br)c3)c(C)nc12	6	-11
Cc1ccnc(NC(=O)c2ccc(-c3nc(-c4ccccc4)no3)cc2)c1	-5	-3
COc1cc(/C=C2\C(=O)Nc3ccc(Br)cc32)cc(Cl)c1O	100*	-38
COc1ccc(Nc2c(Cl)cc(OC)cc2Cl)cc1	nt	-5
O=C(c1cccc2c1NC(c1ccc(Cl)cc1Cl)C1CC=CC21)N1CCCC1 (stereo not drawn)	-4	-4
CCCn1cc(C2=CCN(S(=O)(=O)c3cccc(C(F)(F)F)c3)CC2)c2cccnc21	19	-5
CCC(=O)NCc1nc2c(n1CC)CN(C(=O)c1ccc(F)c(F)c1)CC2	2	-5
O=C(OCc1cc(-c2cc3ccccc3o2)on1)c1c(F)cccc1F	-14	-8
COc1ccc(CCNS(=O)(=O)c2cc(C(=O)Nc3cccc(C)c3)ccc2F)cc1OC	21	1
Nc1c(C(=O)O)sc2nc3c(cc12)CCCC3	-4	nt
O=C(O)c1ccc2c(c1)C1C=CCC1C(c1ccccc1[N+](=O)[O-])N2 (stereo not drawn)	53*	-19
CCCCN(CC)S(=O)(=O)c1ccc(C(=O)Nc2nc(-c3ccccn3)cs2)cc1	96*	-7

High-throughput results as filed in PubChem BioAssay.
